From PubChem BioAssay (Tox21)
Records with an inconclusive call do not appear. Active and inactive are the calls of the source. Unless noted, calls come from the whole dose curve; as a rule, active = well fitted curve in the direction sought with a large enough effect in the repeat runs; inconclusive = weak or mixed curves; inactive = no such curve, though single readings can be large; an effect the other way counts as inactive or inconclusive.

Legend:
[1] = target: Aryl hydrocarbon receptor (Homo sapiens) (UniProt P35869); assay: qHTS assay to identify small molecule that activate the aryl hydrocarbon receptor (AhR) signaling pathway (AID 743085);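 note: HG2L7.5c1 human HepG2 liver cells with stably integrated DRE-driven firefly reporter; series mostly up to about 70 µM; nearly all actives have a fitted effect of over 15% in size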
Sequence of Aryl hydrocarbon receptor (Homo sapiens) (P35869 whole entry, looked up): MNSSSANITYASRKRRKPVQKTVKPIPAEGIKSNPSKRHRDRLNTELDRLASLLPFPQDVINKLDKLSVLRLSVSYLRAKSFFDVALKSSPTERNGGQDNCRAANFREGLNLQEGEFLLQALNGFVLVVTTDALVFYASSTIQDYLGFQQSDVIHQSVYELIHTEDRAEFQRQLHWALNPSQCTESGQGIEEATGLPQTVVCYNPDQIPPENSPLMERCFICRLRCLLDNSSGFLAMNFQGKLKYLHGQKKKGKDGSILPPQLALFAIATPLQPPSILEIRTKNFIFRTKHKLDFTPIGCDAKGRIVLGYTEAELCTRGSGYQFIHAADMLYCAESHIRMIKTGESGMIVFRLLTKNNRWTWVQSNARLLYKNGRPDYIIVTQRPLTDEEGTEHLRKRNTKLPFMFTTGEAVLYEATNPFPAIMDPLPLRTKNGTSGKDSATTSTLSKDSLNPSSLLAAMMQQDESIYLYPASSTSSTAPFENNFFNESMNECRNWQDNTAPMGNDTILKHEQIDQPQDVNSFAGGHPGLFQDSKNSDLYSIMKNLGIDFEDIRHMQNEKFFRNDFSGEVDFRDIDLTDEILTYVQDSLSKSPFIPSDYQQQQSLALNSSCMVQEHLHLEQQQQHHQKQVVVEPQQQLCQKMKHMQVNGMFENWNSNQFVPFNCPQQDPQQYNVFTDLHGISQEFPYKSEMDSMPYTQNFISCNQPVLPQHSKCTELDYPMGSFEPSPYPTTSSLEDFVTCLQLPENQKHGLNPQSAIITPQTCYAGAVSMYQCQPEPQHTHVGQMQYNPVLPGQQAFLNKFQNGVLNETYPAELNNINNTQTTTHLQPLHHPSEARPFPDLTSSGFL
Method in brief: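 Compounds were tested in HepG2 hepatocellular carcinoma cells harbouring a stably integrated luciferase gene under control of 20 DREs. Increased reporter signal after 24 h treatment at 37C was taken as AhR activation.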

[2] = qHTS assay to identify small molecule that activate the aryl hydrocarbon receptor (AhR) signaling pathway - cell viability counter screen (AID 743086);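 note: HepG2 liver cells carrying the AhR DRE luciferase reporter; series mostly up to about 70 µM; nearly all actives have a fitted effect of over 45% in size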
Method in brief: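 HepG2-AhR-luc (HG2L7.5c1) cells, 4000/well, treated 24 h at 37 C with compound; viability measured as CellTiter-Fluor fluorescence after 30 min in the same wells as the luciferase read.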

[3] = target: Peroxisome proliferator-activated receptor gamma (Homo sapiens) (UniProt P37231); assay: qHTS assay to identify small molecule agonists of the peroxisome proliferator-activated receptor gamma (PPARg) signaling pathway (AID 743094; active = well fitted activation curve with a large enough effect in the signal ratio in the repeat runs, not every such curve was filed as active; the % refers to the signal ratio)
Sequence of Peroxisome proliferator-activated receptor gamma (Homo sapiens) (P37231 whole entry, looked up): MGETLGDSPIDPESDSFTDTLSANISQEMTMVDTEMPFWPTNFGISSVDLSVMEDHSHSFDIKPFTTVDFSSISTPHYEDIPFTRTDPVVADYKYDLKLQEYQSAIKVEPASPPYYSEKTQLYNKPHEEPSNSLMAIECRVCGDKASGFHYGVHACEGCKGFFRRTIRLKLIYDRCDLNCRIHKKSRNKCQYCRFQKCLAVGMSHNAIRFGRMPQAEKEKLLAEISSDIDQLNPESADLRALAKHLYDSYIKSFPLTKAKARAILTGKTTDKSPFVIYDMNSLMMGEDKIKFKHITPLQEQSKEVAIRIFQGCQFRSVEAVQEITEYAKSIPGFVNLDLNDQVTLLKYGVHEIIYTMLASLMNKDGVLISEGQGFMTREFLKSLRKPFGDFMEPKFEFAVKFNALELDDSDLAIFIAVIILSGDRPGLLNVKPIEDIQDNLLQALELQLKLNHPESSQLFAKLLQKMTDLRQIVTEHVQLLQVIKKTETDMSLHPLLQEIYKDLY
Method in brief: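 Agonist activity was taken from a beta-lactamase reporter (FRET substrate, 1 h at room temperature) in HEK293H cells carrying a PPARg UAS-bla construct. Compounds in DMSO were incubated 17 h at 37C after a 5 h cell pre-incubation.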

[4] = target: Peroxisome proliferator-activated receptor gamma (Homo sapiens) (UniProt P37231); assay: qHTS assay to identify small molecule antagonists of the peroxisome proliferator-activated receptor gamma (PPARg) signaling pathway (AID 743191; calls by dose curve; note: series mostly up to about 63 µM; nearly all actives have a fitted effect of over 30% in size)
Method in brief: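 GeneBLAzer PPARg UAS-bla HEK293H cells, 5 h post-plating, exposed to compounds 17 h at 37C. LiveBLAzer B/G FRET substrate added for 1 h at room temperature; beta-lactamase reporter read by fluorescence intensity.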

[5] = qHTS assay to identify small molecule antagonists of the peroxisome proliferator-activated receptor gamma (PPARg) signaling pathway - cell viability counter screen (AID 743194); note: nearly all actives have a fitted effect of over 55% in size
Method in brief: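 Cytotoxicity counter screen in PPARg-bla HEK293H cells, same wells as reporter assay. Compounds plus 50 nM rosiglitazone (final) for 17 h at 37 C, then viability read by CellTiter-Glo luminescence.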

[6] = qHTS assay for small molecule agonists of the antioxidant response element (ARE) signaling pathway - cell viability counter screen (AID 743203; calls by dose curve; note: nearly all actives have a fitted effect of over 55% in size)
Method in brief: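 Viability counter screen: CellTiter-Glo luminescence, read after 30 min at room temperature, in ARE-bla HepG2 wells. Compound exposure lasted 16 h at 37C/5% CO2, following a 5 h pre-incubation of the cells after plating.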

[7] = qHTS assay for small molecule activators of the heat shock response signaling pathway - cell viability counter screen (AID 743209); note: nearly all actives have a fitted effect of over 50% in size
Method in brief: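 Cytotoxicity counter screen run in the same wells as the heat-shock bla reporter assay: HeLa HSE-bla cells, 5 h compound exposure at 37 C, viability read by CellTiter-Glo luminescence.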

[8] = qHTS assay for small molecule activators of the heat shock response signaling pathway (AID 743210; active = well fitted activation curve with a large enough effect in the signal ratio in the repeat runs, with a control signal flat, not every such curve was filed as active; the % refers to the signal ratio;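 note: HeLa cells with beta-lactamase reporter driven by heat shock elements; series mostly up to about 63 µM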)
Method in brief: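 Beta-lactamase reporter read-out: FRET substrate fluorescence after 2.5 h at RT, following 5 h compound treatment at 37 C of HeLa cells carrying HSE-driven bla reporter; quantitative HTS format.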

[9] = qHTS assay to identify small molecule agonists of the peroxisome proliferator-activated receptor delta (PPARd) signaling pathway - cell viability counter screen (AID 743211); note: nearly all actives have a fitted effect of over 55% in size
Method in brief: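 Counter screen for cytotoxicity run in parallel with the PPARd reporter screen. Beta-lactamase reporter HEK293H cells exposed to compounds 17 h; ATP-based CellTiter-Glo luminescence quantified viability.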

[10] = target: Peroxisome proliferator-activated receptor delta (Homo sapiens) (UniProt Q03181); assay: qHTS assay to identify small molecule agonists of the peroxisome proliferator-activated receptor delta (PPARd) signaling pathway (AID 743212; calls by dose curve)
Sequence of Peroxisome proliferator-activated receptor delta (Homo sapiens) (Q03181 whole entry, looked up): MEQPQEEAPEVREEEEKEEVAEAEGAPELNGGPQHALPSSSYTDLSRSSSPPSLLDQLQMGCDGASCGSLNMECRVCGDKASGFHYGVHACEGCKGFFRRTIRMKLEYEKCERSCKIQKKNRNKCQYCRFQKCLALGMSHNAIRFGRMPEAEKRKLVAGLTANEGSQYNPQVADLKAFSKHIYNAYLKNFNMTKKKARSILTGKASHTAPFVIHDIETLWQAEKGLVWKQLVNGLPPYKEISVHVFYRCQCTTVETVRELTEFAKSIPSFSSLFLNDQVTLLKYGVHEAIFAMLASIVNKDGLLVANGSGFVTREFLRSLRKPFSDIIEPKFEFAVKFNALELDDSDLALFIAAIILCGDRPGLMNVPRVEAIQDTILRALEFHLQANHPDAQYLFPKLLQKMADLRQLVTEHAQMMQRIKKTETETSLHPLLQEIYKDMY
Method in brief: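 Read-out: beta-lactamase FRET fluorescence after 2 h room-temperature incubation with LiveBLAzer B/G substrate. Cells were HEK293H carrying a UAS-bla reporter for PPARd, treated at 37 C with DMSO-dissolved compounds.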

[11] = target: Peroxisome proliferator-activated receptor delta (Homo sapiens) (UniProt Q03181); assay: qHTS assay to identify small molecule antagonists of the peroxisome proliferator-activated receptor delta (PPARd) signaling pathway (AID 743215; active = well fitted inhibition curve with a large enough effect in the signal ratio in the repeat runs, not every such curve was filed as active; the % refers to the signal ratio;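 note: cells stimulated with agonist L165041 at 300 nM final during compound exposure; series mostly up to about 62 µM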)
Method in brief: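 Agonist L165041 (300 nM final) added with compound to PPARd-bla HEK293H UAS-bla reporter cells; 17 h incubation at 37 C. Read-out: LiveBLAzer FRET substrate, 2 h at room temperature, fluorescence intensity.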

[12] = qHTS assay to identify small molecule agonists of the farnesoid-X-receptor (FXR) signaling pathway - cell viability counter screen (AID 743218); note: nearly all actives have a fitted effect of over 45% in size
Method in brief: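 Viability counter screen in the same wells: CellTiter-Glo luminescence, 30 min room-temperature incubation, measured after the beta-lactamase read. Cells were GeneBLAzer FXR-UAS-bla HEK 293T, compound-treated 16 h at 37C.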

[13] = qHTS assay to identify small molecule antagonists of the farnesoid-X-receptor (FXR) signaling pathway - cell viability counter screen (AID 743221; active = well fitted cell-killing curve with a large enough effect in the repeat runs, not every such curve was filed as active; note: nearly all actives have a fitted effect of over 50% in size)
Method in brief: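 Multiplexed counter screen: viability of FXR-bla HEK 293T cells under agonist stimulation by chenodeoxycholic acid (50 uM, final) and test compound for 16 h at 37 C, measured by CellTiter-Glo luminescence in the reporter wells.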

[14] = target: Vitamin D3 receptor (Homo sapiens) (UniProt P11473); assay: qHTS assay to identify small molecule agonists of the vitamin D receptor (VDR) signaling pathway (AID 743222; calls by dose curve)
Sequence of Vitamin D3 receptor (Homo sapiens) (P11473 whole entry, looked up): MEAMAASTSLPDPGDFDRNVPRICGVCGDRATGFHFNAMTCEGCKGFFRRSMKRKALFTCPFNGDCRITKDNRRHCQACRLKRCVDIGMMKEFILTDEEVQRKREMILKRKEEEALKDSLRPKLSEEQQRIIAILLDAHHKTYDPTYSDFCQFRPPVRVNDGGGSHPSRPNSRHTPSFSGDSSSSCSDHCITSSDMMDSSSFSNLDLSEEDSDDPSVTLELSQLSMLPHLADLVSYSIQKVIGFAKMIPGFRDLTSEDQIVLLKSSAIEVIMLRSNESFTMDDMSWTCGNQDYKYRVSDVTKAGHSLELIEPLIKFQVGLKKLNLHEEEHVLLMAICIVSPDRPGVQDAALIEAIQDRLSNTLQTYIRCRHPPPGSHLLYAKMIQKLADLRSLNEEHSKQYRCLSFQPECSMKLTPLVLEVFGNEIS
Method in brief: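 Agonist mode, beta-lactamase reporter: fluorescence from LiveBLAzer B/G FRET substrate (2 h, room temperature) read after 16 h compound treatment at 37 C of VDR-bla cells, which were pre-incubated 4 h after seeding.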

[15] = qHTS assay to identify small molecule agonists of the vitamin D receptor (VDR) signaling pathway - cell viability counter screen (AID 743224); note: series mostly up to about 63 µM; nearly all actives have a fitted effect of over 50% in size
Method in brief: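 Counter screen run in the same wells as the VDR-bla reporter assay: CellTiter-Glo luminescence, 30 min at room temperature, after 16 h compound treatment at 37C of cells pre-plated for 4 h.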

[16] = qHTS assay for small molecule agonists of the antioxidant response element (ARE) signaling pathway (AID 743202; active = well fitted activation curve with a large enough effect in the signal ratio in the repeat runs, not every such curve was filed as active; the % refers to the signal ratio)
Method in brief: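 HepG2 ARE-bla reporter line, 2,000 cells/well; 5 h preincubation 37 C/5% CO2; compound (DMSO) 16 h 37 C; B/G FRET substrate 2 h RT; fluorescence intensity.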

[17] = qHTS assay to identify small molecule antagonists of the peroxisome proliferator-activated receptor delta (PPARd) signaling pathway - cell viability counter screen (AID 743213); note: nearly all actives have a fitted effect of over 50% in size
Method in brief: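 HEK293H cells with the PPARd UAS-bla reporter, co-treated 17 h at 37 C with compounds and L165041 (300 nM final), were lysed with CellTiter-Glo. Luminescence indicated viable cell content.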

[18] = target: Bile acid receptor (Homo sapiens) (UniProt Q96RI1); assay: qHTS assay to identify small molecule antagonists of the farnesoid-X-receptor (FXR) signaling pathway (AID 743217; active = well fitted inhibition curve with a large enough effect in the signal ratio in the repeat runs, not every such curve was filed as active; the % refers to the signal ratio)
Sequence of Bile acid receptor (Homo sapiens) (Q96RI1 whole entry, looked up): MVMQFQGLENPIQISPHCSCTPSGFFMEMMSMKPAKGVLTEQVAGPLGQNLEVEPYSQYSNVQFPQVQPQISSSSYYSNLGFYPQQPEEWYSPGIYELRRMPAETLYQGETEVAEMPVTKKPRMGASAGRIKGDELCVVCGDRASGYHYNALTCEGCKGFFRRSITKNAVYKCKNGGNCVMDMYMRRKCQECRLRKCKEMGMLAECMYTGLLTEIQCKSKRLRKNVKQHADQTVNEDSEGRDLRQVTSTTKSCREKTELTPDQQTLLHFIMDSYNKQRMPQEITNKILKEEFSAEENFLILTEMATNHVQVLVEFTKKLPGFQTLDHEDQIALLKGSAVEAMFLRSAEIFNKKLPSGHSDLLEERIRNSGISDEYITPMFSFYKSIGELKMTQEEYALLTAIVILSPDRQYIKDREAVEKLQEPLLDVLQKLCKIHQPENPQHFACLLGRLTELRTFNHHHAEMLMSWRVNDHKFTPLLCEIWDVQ
Method in brief: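 Antagonist mode: chenodeoxycholic acid at 50 uM final stimulates a UAS-driven beta-lactamase reporter in HEK 293T FXR-bla cells during 16 h, 37C compound exposure. Read-out is FRET substrate fluorescence after 2 h at room temperature.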

[19] = target: Bile acid receptor (Homo sapiens) (UniProt Q96RI1); assay: qHTS assay to identify small molecule agonists of the farnesoid-X-receptor (FXR) signaling pathway (AID 743220; active = well fitted activation curve with a large enough effect in the signal ratio in the repeat runs, not every such curve was filed as active; the % refers to the signal ratio)
Method in brief: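 FXR-UAS-bla HEK 293T cells carrying a UAS-driven beta-lactamase reporter were plated for 5 h at 37C/5% CO2, then exposed to DMSO-dissolved Tox21 10K compounds for 16 h at 37C. A LiveBLAzer B/G FRET substrate was loaded for 2 h at room temperature before fluorescence reading.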

[20] = target: Vitamin D3 receptor (Homo sapiens) (UniProt P11473); assay: qHTS assay to identify small molecule antagonists of the vitamin D receptor (VDR) signaling pathway (AID 743223; active = well fitted inhibition curve with a large enough effect in the signal ratio in the repeat runs, not every such curve was filed as active; the % refers to the signal ratio)
Method in brief: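 Cells carrying a VDR-driven beta-lactamase reporter (VDR-bla) were co-treated with compound and 3 nM final 1alpha,25-dihydroxyvitamin D3 for 16 h at 37C; reporter activity was measured as FRET substrate fluorescence after 2 h at room temperature.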

Measured: Potency

CC(C)CC(O)Cc1ccccc1 (stereo unspecified)
not listed: [16] | [17] | [18] | [19] | [20]
inactive: all other assays above

CC(CC(=O)Cl)CC(C)(C)C (stereo unspecified)
not listed: [8] | [10] | [11] | [12] | [13] | [18] | [19] | [20]
inactive: all other assays above

CC(=O)SC[C@@H](C)C(=O)N1CCC[C@H]1C(=O)N[C@@H](Cc1ccccc1)C(=O)O
not listed: [11] | [12] | [16] | [17]
inactive: all other assays above

C=CCCCCCCCCCCCCCC
not listed: [13] | [16] | [18] | [19]
inactive: all other assays above

O=c1[nH]c(=O)c2cn[nH]c2[nH]1
not listed: [7] | [9] | [13] | [18] | [19]
inactive: all other assays above

CCCCCCCCC1CO1 (stereo unspecified)
not listed: [7] | [11] | [13]
inactive: all other assays above

Cc1ccc(N)nc1
not listed: [7] | [10] | [14] | [17] | [20]
inactive: all other assays above

Nc1cc(S(=O)(=O)O)ccc1O
not listed: [11] | [13] | [16] | [18] | [19]
inactive: all other assays above

C/C=C(\C)C(=O)OC/C=C(\C)CCC=C(C)C
not listed: [8] | [13] | [17] | [18] | [19]
inactive: all other assays above
